A short description of assay [1]: hESC survival regulators, cell-based (AID 493140; call rule not given here;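 further: cells exposed to compounds for four days before counting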). Conditions: human embryonic stem cell survival screen; stronger effect = higher value.
Assay [2] in a line: differential killing of epithelial or mesenchymal cells, primary screen, imaging, PC-3E GFP, TEM4-18 mCherry, co-culture (AID 1345086;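 active means compounds killing one labelled cell type while sparing the other, by normalised counts and ratio limits, not self-fluorescent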;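 on all read-outs here: cells exposed to compound for 72 h before imaging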;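 on red/green cell ratio (normalised): normalised mesenchymal count divided by normalised epithelial count so high means epithelial killing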). The settings on record: imaging cell counts, at 1 µM; for red/green cell ratio (normalised): actives lie on both sides, counts scaled to control wells, 1 = unselective.
Assay [3] in a line: growth inhibition of DIPG glioma cells, dose response, cell-based, SU-DIPG-XVII, MIPE5.0, CellTiter-Glo, qHTS (AID 1347060; cut-off not given, nearly all actives have AC50 up to about 26 µM;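 further: cells exposed to compound for 48 hours before viability readout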). The settings on record: SU-DIPG-XVII viability, CellTiter-Glo ATP luminescence.
Assay [4] is described as follows: viability loss in pontine glioma line – cell-based, SU-DIPG-XXV, MIPE5.0, CellTiter-Glo, qHTS, dose response (AID 1347065; cut-off not given, nearly all actives have AC50 up to about 26 µM;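 further: cells exposed to compound for 48 hours before ATP readout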). The settings on record: CellTiter-Glo ATP luminescence. (Cellular ATP, detected with luciferase, serves as a proxy for viable cell number.)
A short description of assay [5]: sensitizers of A549 cells to miR-34 induction, primary screen, imaging, A549 dox-inducible miR-34, nuclei and caspase counts (AID 1347080). Conditions: A549 miR-34 inducible, Hoechst nuclei count, 48 h.
Assay [6] is described as follows: survival rescue of mitochondrial mutant cells in low glucose, primary screen, MELAS cybrids, Rieske KO mouse fibroblasts, CellTiter-Glo (AID 1508586;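 active means mean z-score across replicates of 1.96 or higher in either the MELAS or the Rieske mutant cell line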;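 further: z relative to plate mean and SD of compound and empty wells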).
Assay [7] concerns Hepatitis C virus NS3 helicase. As to the kind of experiment: HCV NS3 helicase inhibitors, primary screen, biochemical, fluorescence polarization, LOPAC1280 library (AID 687035; in the data active means inhibition above about 37%). The settings on record: Purified HCV NS3 helicase, Cy5-dT15 ssDNA binding fluorescence polarization; stronger effect = higher value; concentration not given here. Background: Polarisation of emitted light reports the rotation of a fluorescent probe.

The nature of assay [8]: Cy5 fluorescence quenching or enhancement artefacts, artefact control for HCV NS3 helicase inhibitor project, biochemical, LOPAC1280 (AID 687037; call rule not given here). The settings on record: Cy5-DNA-NS3h complex fluorescence interference counterscreen.
Assay [9] can be described thus: phospholipid biosynthesis inhibitors in animal cells, primary screen, cell-based, LOPAC library, screen 4 (AID 1347384; call rule not given here). The settings on record: phospholipid biosynthesis inhibition screen, at 10 µM.
For assay [10], the target named is Mitogen-activated protein kinase 7 (Homo sapiens) (UniProt Q13164). In words: ERK5 transactivation activators in reporter cells, primary screen, cell-based, HTS (AID 1508626;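 active means luciferase signal above three times the same-plate solvent-only control wells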;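 further: luciferase driven by Gal4-ERK5 fusion binding five Gal4 sites before minimal TATA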). Conditions: HeLa Gal4-ERK5 transactivation, 18 h, at 5 µM, stronger effect = higher value.
Sequence of Mitogen-activated protein kinase 7 (Homo sapiens) (Q13164 whole entry, looked up, the tested form may be a part): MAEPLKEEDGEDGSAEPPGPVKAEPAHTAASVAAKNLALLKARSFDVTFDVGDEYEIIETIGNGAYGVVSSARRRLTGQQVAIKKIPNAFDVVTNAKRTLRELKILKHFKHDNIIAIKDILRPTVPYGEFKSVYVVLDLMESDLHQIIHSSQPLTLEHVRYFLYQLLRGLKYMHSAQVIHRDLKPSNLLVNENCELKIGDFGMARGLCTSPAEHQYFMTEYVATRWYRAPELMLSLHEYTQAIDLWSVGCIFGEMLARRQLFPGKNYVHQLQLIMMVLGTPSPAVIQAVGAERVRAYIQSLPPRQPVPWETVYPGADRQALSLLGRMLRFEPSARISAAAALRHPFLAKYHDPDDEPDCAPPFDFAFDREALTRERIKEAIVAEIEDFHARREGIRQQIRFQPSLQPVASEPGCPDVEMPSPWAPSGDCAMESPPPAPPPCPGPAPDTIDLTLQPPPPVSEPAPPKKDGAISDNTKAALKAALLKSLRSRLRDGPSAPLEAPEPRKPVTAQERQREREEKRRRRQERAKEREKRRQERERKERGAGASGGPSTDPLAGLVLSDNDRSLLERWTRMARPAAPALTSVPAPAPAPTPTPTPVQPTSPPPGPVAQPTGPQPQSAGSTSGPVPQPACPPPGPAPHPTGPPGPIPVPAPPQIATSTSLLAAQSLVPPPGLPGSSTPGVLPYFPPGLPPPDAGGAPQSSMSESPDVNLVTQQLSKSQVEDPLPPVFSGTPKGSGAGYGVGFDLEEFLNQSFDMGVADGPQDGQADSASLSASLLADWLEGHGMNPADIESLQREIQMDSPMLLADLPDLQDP
Assay [11] can be described thus: viability rescue of complex I mutant cybrids, primary screen, cell-based, galactose medium, ATP luminescence (AID 1645843;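 active means z-score of at least 1.8 in each of two replicates, scored against plate mean and spread of sample wells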;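 further: positive z means more ATP and so rescue of galactose-driven cybrid death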). The settings on record: complex I mutant cybrid cells, 72 h, stronger effect = higher value.
The target of assay [12] is NAD(+) hydrolase SARM1 (Homo sapiens) (UniProt Q6SZW1). In words: SARM1 TIR NADase inhibitors, cell lysate, NAD-Glo luminescence (AID 1508614;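 active means compound whose remaining NAD level is above about 45 nM, limit read from the data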). Conditions: SAM-TIR HEK293T lysate NADase, at 1 µM, stronger effect = higher value.
Sequence of NAD(+) hydrolase SARM1 (Homo sapiens) (Q6SZW1 whole entry, looked up): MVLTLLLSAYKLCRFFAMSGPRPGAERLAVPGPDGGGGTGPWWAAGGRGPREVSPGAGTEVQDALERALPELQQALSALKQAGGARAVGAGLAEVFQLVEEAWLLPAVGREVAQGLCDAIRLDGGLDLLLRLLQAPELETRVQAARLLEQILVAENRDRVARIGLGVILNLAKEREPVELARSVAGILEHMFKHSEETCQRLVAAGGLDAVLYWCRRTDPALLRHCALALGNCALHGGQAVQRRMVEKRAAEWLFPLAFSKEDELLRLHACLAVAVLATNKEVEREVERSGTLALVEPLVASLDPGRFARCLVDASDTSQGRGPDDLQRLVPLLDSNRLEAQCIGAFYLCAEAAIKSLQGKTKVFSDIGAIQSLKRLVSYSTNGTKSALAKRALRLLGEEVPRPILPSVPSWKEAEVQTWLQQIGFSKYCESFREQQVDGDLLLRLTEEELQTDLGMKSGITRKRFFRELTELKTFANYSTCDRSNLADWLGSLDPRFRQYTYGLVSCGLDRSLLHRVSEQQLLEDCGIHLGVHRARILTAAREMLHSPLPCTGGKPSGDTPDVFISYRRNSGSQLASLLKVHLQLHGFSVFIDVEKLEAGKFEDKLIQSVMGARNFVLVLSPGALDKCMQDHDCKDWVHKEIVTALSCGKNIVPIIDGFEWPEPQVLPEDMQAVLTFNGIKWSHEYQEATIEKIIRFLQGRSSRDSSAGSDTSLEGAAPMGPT
Assay [13] in a line: liver-stage malaria parasite growth inhibition, primary screen, cell-based, HepG2, luciferase luminescence, HepG2 viability (AID 624349; in the data active means parasite load remaining mostly below about 12%, no sharp cut-off; inactive means mostly above about 10%;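 further: 100% = mean of DMSO negative control wells on the same plate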). Conditions: P. berghei liver stage in HepG2, luciferase luminescence, concentration not given here; parasite load remaining: stronger effect = lower value; viability: measured here: HepG2 viability without parasites.
The mark [14] stands for this setting: measured here: epithelial PC-3E GFP cell survival.
The mark [15] stands for this setting: measured here: mesenchymal TEM4-18 mCherry cell survival.
[16] abbreviates: stronger effect = lower value, cell number ratio, induced over uninduced.
Setting [17] is: measured here: relative caspase fold change +Dox/-Dox.
[18] abbreviates: measured here: total cells with miR-34 induction, stronger effect = lower value.
Where [19] appears, read: measured here: total cells without miR-34 induction.
[20] abbreviates: MELAS cybrid survival, CellTiter-Glo 48 h, stronger effect = higher value.
Setting [21] is: Rieske KO mouse fibroblast survival, CellTiter-Glo 72 h.

Values joined by “and” are separate entries in the source; they are usually repeats but may differ in a detail not shown here. Identical values can stand only once. Inconclusive results are not listed. Active and inactive are the calls of the source.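 How the source made its calls, unless noted: active means compounds whose cell count with miR-34 switched on is under 0.7 times the count with it off; inactive means the rest.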

What is called AC50 is the concentration at which the activity in the assay is half-maximal. By inhibition is commonly meant the drop in the measured response relative to a control, in per cent. What is called viability is a read-out of living cells in per cent, often relative to untreated cells.

Take `OC(c1cc(C(F)(F)F)nc2c(C(F)(F)F)cccc12)C1CCCCN1` (centres undefined): in assay [1], the survival is 3.83 (inactive). In assay [2], the red/green cell ratio (normalised) was 0.94 (inactive). For the same compound, the normalised cell number in assay [2] (setting [14]) turned out to be 1.16; in assay [2] (setting [15]), 1.1. In addition, the AC50 in assay [3] and in assay [4] was 20.9 µM (active) throughout. The fold change in [5] (setting [16]) is 0.709 (inactive) and 0.928 (inactive); in assay [5] (setting [17]), 1.51 and 4.5. Further, the cell count in assay [5] (setting [18]) is 3010 and 11200; in [5] (setting [19]), 4250 and 12100. Moreover, the z-score in [6] (setting [20]) is -2.19 (inactive); in assay [6] (setting [21]), -3.08.
For `N=C(N)SCCN`, in assay [7], the inhibition was -3% (inactive). In addition, in assay [8], the fluorescence ratio (interference) is 1 (inactive). Besides, in assay [2], the red/green cell ratio (normalised) was 0.88 (inactive). The normalised cell number in assay [2] (setting [14]) was 1.12; in assay [2] (setting [15]) it was 0.98. Moreover, the fold change in [5] (setting [16]) is 0.958 (inactive) and 1.11 (inactive); in assay [5] (setting [17]), 2.51 and 0.757. For the same compound, the cell count is 9240 and 6110 in assay [5] (setting [18]); 9640 and 5490 in assay [5] (setting [19]). The result in assay [9] was inactive. For the same compound, the luciferase signal in [10] was 96 AU (inactive). Moreover, the z-score in [11] is -0.855 (inactive).
As for `CC1=CC(=O)NS(=O)(=O)O1`, in assay [2], the red/green cell ratio (normalised) is 1.16 (inactive). Further, the figures for the normalised cell number in assay [2] (setting [14]) and in assay [2] (setting [15]) were 0.89 and 1.03, respectively. Further, the fold change is 0.852 (inactive) and 0.934 (inactive) in assay [5] (setting [16]); 0.799 and 0.672 in assay [5] (setting [17]). Further, the cell count in assay [5] (setting [18]) was 7390 and 8400; in [5] (setting [19]) it was 8680 and 8990. The z-score in assay [6] (setting [20]) is -0.393 (inactive); in assay [6] (setting [21]), -0.0842. The remaining NAD in [12] is 10 nM (inactive).
With `CCC(NC(C)C)C(O)c1ccc(O)c(O)c1` (centres undefined), the survival in [1] was 6.67 (inactive). Moreover, in assay [13], the parasite load remaining was 55.9% (inactive) and 47.9% (inactive). Moreover, the viability in assay [13] is 94.3% and 104%. The inhibition in assay [7] was -1% (inactive). Also, in [8], the fluorescence ratio (interference) was 0.9 (inactive). Moreover, the red/green cell ratio (normalised) in [2] was 1.04 (inactive). The normalised cell number was found to be 0.9 in assay [2] (setting [14]) and 0.93 in assay [2] (setting [15]). The fold change in assay [5] (setting [16]) is 1.08 (inactive) and 0.894 (inactive) and 0.889 (inactive); in assay [5] (setting [17]), 0.697 and 1.09 and 4.01. Besides, the cell count in assay [5] (setting [18]) was 10800 and 8990 and 12000; in [5] (setting [19]), 9990 and 10100 and 13500. The compound was called inactive in [9]. The z-score is -0.772 (inactive) in assay [6] (setting [20]), -0.513 in [6] (setting [21]) and -1.29 (inactive) in [11]. The remaining NAD in assay [12] is 10 nM (inactive). In addition, the luciferase signal in assay [10] was 212 AU (inactive).
Regarding `CN(C)CC(c1ccc(O)cc1)C1(O)CCCCC1` (centres undefined), in [2], the red/green cell ratio (normalised) is 1 (inactive). For the same compound, the normalised cell number in assay [2] (setting [14]) and in [2] (setting [15]) was 0.79 throughout. The fold change is 0.982 (inactive) and 0.891 (inactive) and 0.889 (inactive) in assay [5] (setting [16]); 0.639 and 1.05 and 1.37 in [5] (setting [17]). Further, the cell count in assay [5] (setting [18]) was 9600 and 8680; in assay [5] (setting [19]) it was 9780 and 9740 and 9750. The z-score in [6] (setting [20]) is -0.237 (inactive) and -0.203 (inactive); in [6] (setting [21]), -0.123 and -0.139. Also, the remaining NAD in assay [12] is 10 nM (inactive).
For `CCCCC[C@H](CC(=O)NO)C(=O)N[C@H](C(=O)N1CCC[C@H]1CO)C(C)C`, the inhibition in assay [7] was 0% (inactive). Moreover, the fluorescence ratio (interference) in assay [8] was 1.1 (inactive). Moreover, in assay [2], the red/green cell ratio (normalised) is 0.91 (inactive). For the same compound, the normalised cell number was determined as 1.02 in assay [2] (setting [14]) and 0.93 in [2] (setting [15]). Besides, the fold change is 2.17 (inactive) in [5] (setting [16]) and 1.05 in assay [5] (setting [17]). Moreover, the cell count was 6800 in assay [5] (setting [18]) and 3130 in assay [5] (setting [19]). Further, the call in assay [9] was inactive. Moreover, the luciferase signal in assay [10] is 192 AU (inactive). Further, the z-score in assay [11] is 2.42 (inactive).

The record behind these values is PubChem BioAssay.
